Reference: PubChem BioAssay (NCATS)
Inconclusive results are not listed. Unless noted, the call rests on the fitted dose curve; in most records, active means well fitted curve in either direction with a large enough effect (not every such curve was filed as active); inconclusive means small, poorly fitted or top-dose-only effect, or another doubt; inactive means flat fitted curve, though single readings scatter.

Legend:
[1] = AP1 Signaling Pathway (AID 357); conditions: ME-180 AP-1-bla reporter, EGF-induced, beta-lactamase ratio, 5 h; at 17.2 µM (top of the series) unless noted;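 further: ME-180 reporter cells stimulated with EGF at its EC50 level; on the % scale 0 is the no-effect control and ±100 the full control effect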
Method in brief: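 Titration-series screen for positive or negative modulators of EC50 EGF-induced signaling in ME-180 cells carrying an AP-1-driven beta-lactamase reporter. After 5 hours at 37 degrees Celsius, CCF4 460nm/530nm emission ratio gave %Activity; AC50 values derived.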

[2] = NFAT Signaling Pathway (AID 444); conditions: Jurkat NFAT-bla M1, carbachol, beta-lactamase ratio, 5 h; at 17.2 µM (top of the series) unless noted;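 further: carbachol stimulus at about its EC50 of 1 µM final; on the % scale 0 is the no-effect control and ±100 the full control effect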
Method in brief: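 Read-out: CCF4 FRET ratio (460 nm/530 nm) after 1 h RT dye loading, used for %activity and AC50 from titration series. Cells: Jurkat NFAT-β-lactamase/M1 line, treated with compound plus 1 uM carbachol for 5 h, 37 °C.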

[3] = Stat Signaling Pathway (AID 446); conditions: ME-180 SIE beta-lactamase reporter, IL-6 stimulated, 5 h; at 17.2 µM (top of the series) unless noted;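 further: ME-180 cervical cancer cells given 40 pM IL-6 alongside compound; SIE-controlled beta-lactamase reporter measured as 460/530 nm FRET emission ratio; on the % scale 0 is the no-effect control and ±100 the full control effect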
Method in brief: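 ME-180 SIE-bla cells; overnight plating; cpd + IL-6 40 pM, 5 h, 37 C; LiveBLAzer 2.5 h RT; 460/530 nm emission ratio. Normalized to 300 pM IL-6 and 125 nM JAK inhibitor controls.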

[4] = target: Glucocorticoid receptor (Homo sapiens) (UniProt P04150); experiment: GR-GFP Redistribution (AID 450;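 active means compounds whose dose series gives a full or clear partial fitted curve of increased nuclear translocation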; further: potency means the concentration at half of the fitted maximal effect)
Glucocorticoid receptor (Homo sapiens), sequence (P04150 whole entry, looked up): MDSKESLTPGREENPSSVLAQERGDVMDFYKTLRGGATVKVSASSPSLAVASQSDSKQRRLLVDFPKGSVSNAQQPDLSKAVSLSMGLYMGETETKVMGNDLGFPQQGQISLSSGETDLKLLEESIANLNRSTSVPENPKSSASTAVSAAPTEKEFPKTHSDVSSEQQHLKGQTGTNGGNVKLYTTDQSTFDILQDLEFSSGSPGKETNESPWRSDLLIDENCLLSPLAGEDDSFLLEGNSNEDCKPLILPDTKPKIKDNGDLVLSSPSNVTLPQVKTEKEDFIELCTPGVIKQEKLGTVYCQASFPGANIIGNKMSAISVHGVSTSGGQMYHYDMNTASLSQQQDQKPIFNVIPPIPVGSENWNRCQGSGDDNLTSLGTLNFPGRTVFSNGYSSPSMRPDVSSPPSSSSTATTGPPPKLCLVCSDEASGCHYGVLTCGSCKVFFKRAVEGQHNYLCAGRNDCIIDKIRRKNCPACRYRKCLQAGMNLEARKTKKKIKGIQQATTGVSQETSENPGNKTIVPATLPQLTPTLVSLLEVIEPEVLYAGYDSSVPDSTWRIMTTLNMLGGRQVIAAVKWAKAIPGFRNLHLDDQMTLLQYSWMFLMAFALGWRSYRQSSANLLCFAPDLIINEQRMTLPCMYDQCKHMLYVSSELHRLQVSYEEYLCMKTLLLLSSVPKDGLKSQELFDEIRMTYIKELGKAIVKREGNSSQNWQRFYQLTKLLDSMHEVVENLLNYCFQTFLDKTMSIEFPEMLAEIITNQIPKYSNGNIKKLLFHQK

COc1ccc(N/C(=N\c2nc(C)cc(C)n2)NC(=O)C(C)C)cc1OC
inactive: activity change, negative = inhibition [1] -12.4% | activity change, negative = inhibition [2] 21.2% | activity, negative = inhibition [3] -1.06% | Potency [4] > 20.6 µM

O=C(CSc1nnc(-c2ccccc2)c(-c2ccccc2)n1)N1CCOCC1
inactive: activity change, negative = inhibition [1] -3.06% | activity change, negative = inhibition [2] 0.00472% | activity, negative = inhibition [3] 8.97% | Potency [4] > 20.6 µM

COc1cccc(NC(=O)CC2SC(=Nc3ccccc3)NC2=O)c1 (stereo unspecified)
inactive: activity change, negative = inhibition [1] -10.5% | activity change, negative = inhibition [2] 2.42% | activity, negative = inhibition [3] -17.8% | Potency [4] > 20.6 µM

Cc1cccn2c(=O)c3cc(C(=O)NCc4cccnc4)c(=N)n(C)c3nc12
inactive: activity change, negative = inhibition [1] 0.507% | activity change, negative = inhibition [2] 5.48% | activity, negative = inhibition [3] 10% | Potency [4] > 20.6 µM

CCCC(=O)Nc1sc2c(c1C#N)CCCC2
inactive: activity change, negative = inhibition [1] -16.2% | activity change, negative = inhibition [2] -0.791% | activity, negative = inhibition [3] 8.33% | Potency [4] > 20.6 µM

COC(=O)NC(Nc1sc2c(c1C(N)=O)CCCC2)(C(=O)OC)C(F)(F)F (stereo unspecified)
inactive: activity change, negative = inhibition [1] 2.66% | activity change, negative = inhibition [2] 11.9% | activity, negative = inhibition [3] 5.04% | Potency [4] > 20.6 µM

N#Cc1nc(COc2ccc(Br)cc2)oc1NCCN1CCOCC1
inactive: activity change, negative = inhibition [1] -17.9% | activity change, negative = inhibition [2] 10.5% | activity, negative = inhibition [3] 1.36% | Potency [4] > 20.6 µM

CC(C)(C#N)C(C)(C)c1nn[nH]n1
inactive: activity change, negative = inhibition [1] 6.02% | activity change, negative = inhibition [2] 0.881% | activity, negative = inhibition [3] 8.72% | Potency [4] > 20.6 µM

COCC(C)Nc1ncnc2c1cnn2-c1ccc(Cl)cc1 (stereo unspecified)
inactive: activity change, negative = inhibition [1] -23.7% | activity change, negative = inhibition [2] -6.38% | activity, negative = inhibition [3] -3.72% | Potency [4] > 20.6 µM

COc1ccc(/C(O)=C2/C(=O)C(=O)N(CCN3CCOCC3)C2c2cccnc2)cc1OC (stereo unspecified)
inactive: activity change, negative = inhibition [1] -2.7% | activity change, negative = inhibition [2] 7.11% | activity, negative = inhibition [3] 6.33% | Potency [4] > 20.6 µM

CCOc1ccc(-c2nc(C#N)c(NCC(C)C)o2)cc1
inactive: activity change, negative = inhibition [1] -22.8% | activity change, negative = inhibition [2] -3.57% | activity, negative = inhibition [3] -7.96% | Potency [4] > 20.6 µM

COc1ccc(C2=Nn3c(nnc3-c3ccccc3)SC2)cc1OC
inactive: activity change, negative = inhibition [1] -10.8% | activity change, negative = inhibition [2] -10.8% | activity, negative = inhibition [3] 3.68% | Potency [4] > 20.6 µM

CC(C)Oc1ccc(/C(O)=C2/C(=O)C(=O)N(CCN(C)C)C2c2ccco2)cc1 (stereo unspecified)
inactive: activity change, negative = inhibition [1] -1.52% | activity change, negative = inhibition [2] -2.83% | activity, negative = inhibition [3] 8.49% | Potency [4] > 20.6 µM

CCc1cccc(C)c1N(C(=O)Cn1c(=O)[nH]c2ccccc21)C(C)COC (stereo unspecified)
inactive: activity change, negative = inhibition [1] -2.33% | activity change, negative = inhibition [2] 17.7% | activity, negative = inhibition [3] -1.06% | Potency [4] > 20.6 µM

O=C(Nc1ncn[nH]1)c1c(Cl)ccc(Cl)c1Cl
inactive: activity change, negative = inhibition [1] 13.1% | activity change, negative = inhibition [2] 1.62% | activity, negative = inhibition [3] -0.714% | Potency [4] > 20.6 µM

CC(=O)NCC(=O)OCN1C(=O)c2ccccc2C1=O
inactive: activity change, negative = inhibition [1] 10.5% | activity change, negative = inhibition [2] -1.05% | activity, negative = inhibition [3] 0.512% | Potency [4] > 20.6 µM

COc1cc(NC2=CC(=O)CC(C)(C)C2)cc(OC)c1OC
inactive: activity change, negative = inhibition [1] 7.47% | activity change, negative = inhibition [2] -11.1% | activity, negative = inhibition [3] 15.1% | Potency [4] > 20.6 µM

O=C(NCCOCCOCCNC(=O)c1cccnc1)c1cccnc1
inactive: activity change, negative = inhibition [1] -1.69% | activity change, negative = inhibition [2] -1.99% | activity, negative = inhibition [3] 3.22% | Potency [4] > 20.6 µM

CCCOc1ccc(/C(O)=C2/C(=O)C(=O)N(CCN(C)C)C2c2ccncc2)cc1 (stereo unspecified)
inactive: activity change, negative = inhibition [1] -5.87% | activity change, negative = inhibition [2] 4.76% | activity, negative = inhibition [3] 5.47% | Potency [4] > 20.6 µM

COc1ccc(-c2nnc3sc(-c4c(OC)cccc4OC)nn23)cc1
inactive: activity change, negative = inhibition [1] -13.7% | activity change, negative = inhibition [2] -15.1% | activity, negative = inhibition [3] 6.15% | Potency [4] > 20.6 µM

O=C(O)CCN(CCC(=O)O)c1nnc(SCc2ccccc2)s1
inactive: activity change, negative = inhibition [1] 8.29% | activity change, negative = inhibition [2] 12.2% | activity, negative = inhibition [3] 11.2% | Potency [4] > 20.6 µM

CN1C(=S)SC(N(O)C(=O)Nc2ccccc2)C1(C)C (stereo unspecified)
inactive: activity change, negative = inhibition [1] 1.19% | activity change, negative = inhibition [2] -13.4% | activity, negative = inhibition [3] 2.19% | Potency [4] > 20.6 µM

Cc1cc2c(c(=O)n1CC1CCCO1)C(c1ccc3c(c1)OCO3)C(C#N)=C(N)O2 (stereo unspecified)
inactive: activity change, negative = inhibition [1] -18.5% | activity change, negative = inhibition [2] -16.1% | activity, negative = inhibition [3] -17.8% | Potency [4] > 20.6 µM

CC1(C)Cc2c(C#N)c(SCc3nc4ccccc4[nH]3)nc(N3CCOCC3)c2CO1
inactive: activity change, negative = inhibition [1] -22.7% | activity change, negative = inhibition [2] 8.62% | activity, negative = inhibition [3] -16.1% | Potency [4] > 20.6 µM

COc1ccc(-c2oc3ncn4nc(Cc5ccccc5)nc4c3c2-c2ccc(OC)cc2)cc1
inactive: activity change, negative = inhibition [1] -0.634% | activity change, negative = inhibition [2] -13% | activity, negative = inhibition [3] -13.3% | Potency [4] > 20.6 µM

Cn1c(=O)c2c(nc(N3CCN(Cc4ccccc4)CC3)n2CC(=O)c2ccccc2)n(C)c1=O
inactive: activity change, negative = inhibition [1] -9.66% | activity change, negative = inhibition [2] -8.82% | activity, negative = inhibition [3] 0.621% | Potency [4] > 20.6 µM

CCOC(=O)c1c(-c2cccs2)csc1NC(=O)CCCC(=O)O
inactive: activity change, negative = inhibition [1] -7.6% | activity change, negative = inhibition [2] -2.47% | activity, negative = inhibition [3] -0.962% | Potency [4] > 20.6 µM

COc1cc(C2C(C#N)=C(N)Oc3cc(C)n(CCN4CCOCC4)c(=O)c32)cc(OC)c1OC (stereo unspecified)
inactive: activity change, negative = inhibition [1] 10.6% | activity change, negative = inhibition [2] 6.98% | activity, negative = inhibition [3] -2.02% | Potency [4] > 20.6 µM

CC1CCCCN1C(=O)C12CCC(C)(/C(=N/O)C1)C2(C)C (stereo unspecified)
inactive: activity change, negative = inhibition [1] -2.56% | activity change, negative = inhibition [2] 6.34% | activity, negative = inhibition [3] 7.2% | Potency [4] > 20.6 µM

Cn1c(=O)c2c(nc(NCCCO)n2Cc2cccc(C(F)(F)F)c2)n(C)c1=O
inactive: activity change, negative = inhibition [1] 8.4% | activity change, negative = inhibition [2] 7.97% | activity, negative = inhibition [3] -3.72% | Potency [4] > 20.6 µM

C=CCn1cnc2c(c1=O)c1nc3ccccc3nc1n2-c1ccc(C)cc1
inactive: activity change, negative = inhibition [1] -1.69% | activity change, negative = inhibition [2] -10.5% | activity, negative = inhibition [3] -8.6% | Potency [4] > 20.6 µM

Cc1nc(=O)c(-c2ccccc2)c(C)n1-c1ccc(S(N)(=O)=O)cc1
inactive: activity change, negative = inhibition [1] 7.15% | activity change, negative = inhibition [2] -1.07% | activity, negative = inhibition [3] 7.76% | Potency [4] > 20.6 µM

CCOC(=O)c1c(C)oc2ccc(OCC(=O)C(C)(C)C)cc12
inactive: activity change, negative = inhibition [1] -23.5% | activity change, negative = inhibition [2] 2.59% | activity, negative = inhibition [3] -10.1% | Potency [4] > 20.6 µM

Cc1nnc2n(Cc3ccccc3)c(=O)c3c4c(sc3n12)COC(C(C)C)C4 (stereo unspecified)
inactive: activity change, negative = inhibition [1] 10.6% | activity change, negative = inhibition [2] -9.5% | activity, negative = inhibition [3] 5.19% | Potency [4] > 20.6 µM
